Assay [1] has as its target T1, Serine/threonine-protein kinase Sgk3 (Homo sapiens) (UniProt Q96BR1).
T1 sequence (whole entry): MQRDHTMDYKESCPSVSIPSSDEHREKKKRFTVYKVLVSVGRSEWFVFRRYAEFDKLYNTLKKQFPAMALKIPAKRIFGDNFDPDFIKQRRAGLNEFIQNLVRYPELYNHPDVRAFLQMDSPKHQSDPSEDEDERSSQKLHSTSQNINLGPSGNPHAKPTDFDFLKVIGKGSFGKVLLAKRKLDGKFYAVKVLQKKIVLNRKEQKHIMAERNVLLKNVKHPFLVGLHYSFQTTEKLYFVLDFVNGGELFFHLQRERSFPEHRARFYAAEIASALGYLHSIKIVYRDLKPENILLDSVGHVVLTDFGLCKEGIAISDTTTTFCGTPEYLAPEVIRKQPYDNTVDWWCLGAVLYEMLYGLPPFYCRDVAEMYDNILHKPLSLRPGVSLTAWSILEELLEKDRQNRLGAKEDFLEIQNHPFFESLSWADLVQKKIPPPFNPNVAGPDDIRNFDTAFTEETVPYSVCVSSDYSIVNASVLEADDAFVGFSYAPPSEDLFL
The following applies: at 1 µM.

Assay [2] has as its target T2, Serine/threonine-protein kinase Sgk2 (Homo sapiens) (UniProt Q9HBY8).
T2 sequence (whole entry): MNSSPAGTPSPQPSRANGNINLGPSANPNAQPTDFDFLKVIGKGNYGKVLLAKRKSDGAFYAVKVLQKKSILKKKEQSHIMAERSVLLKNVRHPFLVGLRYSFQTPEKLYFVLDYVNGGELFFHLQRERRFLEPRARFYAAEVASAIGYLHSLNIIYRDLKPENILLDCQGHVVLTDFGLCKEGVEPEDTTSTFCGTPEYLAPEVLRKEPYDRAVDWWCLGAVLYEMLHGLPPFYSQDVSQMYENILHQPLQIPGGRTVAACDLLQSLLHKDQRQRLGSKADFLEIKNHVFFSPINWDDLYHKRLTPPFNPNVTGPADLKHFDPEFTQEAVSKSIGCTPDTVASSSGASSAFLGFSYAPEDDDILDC
Particulars: at 1 µM.

In assay [3] the target is T2, Serine/threonine-protein kinase Sgk2 (Homo sapiens). Particulars: at 10 µM.
The target in assay [4] is T1, Serine/threonine-protein kinase Sgk3 (Homo sapiens). Particulars: at 10 µM.
In assay [5] the target is Serine/threonine-protein kinase SIK1 (Homo sapiens) (UniProt P57059). The following applies: at 1 µM.
Sequence of Serine/threonine-protein kinase SIK1 (Homo sapiens) (P57059 whole entry): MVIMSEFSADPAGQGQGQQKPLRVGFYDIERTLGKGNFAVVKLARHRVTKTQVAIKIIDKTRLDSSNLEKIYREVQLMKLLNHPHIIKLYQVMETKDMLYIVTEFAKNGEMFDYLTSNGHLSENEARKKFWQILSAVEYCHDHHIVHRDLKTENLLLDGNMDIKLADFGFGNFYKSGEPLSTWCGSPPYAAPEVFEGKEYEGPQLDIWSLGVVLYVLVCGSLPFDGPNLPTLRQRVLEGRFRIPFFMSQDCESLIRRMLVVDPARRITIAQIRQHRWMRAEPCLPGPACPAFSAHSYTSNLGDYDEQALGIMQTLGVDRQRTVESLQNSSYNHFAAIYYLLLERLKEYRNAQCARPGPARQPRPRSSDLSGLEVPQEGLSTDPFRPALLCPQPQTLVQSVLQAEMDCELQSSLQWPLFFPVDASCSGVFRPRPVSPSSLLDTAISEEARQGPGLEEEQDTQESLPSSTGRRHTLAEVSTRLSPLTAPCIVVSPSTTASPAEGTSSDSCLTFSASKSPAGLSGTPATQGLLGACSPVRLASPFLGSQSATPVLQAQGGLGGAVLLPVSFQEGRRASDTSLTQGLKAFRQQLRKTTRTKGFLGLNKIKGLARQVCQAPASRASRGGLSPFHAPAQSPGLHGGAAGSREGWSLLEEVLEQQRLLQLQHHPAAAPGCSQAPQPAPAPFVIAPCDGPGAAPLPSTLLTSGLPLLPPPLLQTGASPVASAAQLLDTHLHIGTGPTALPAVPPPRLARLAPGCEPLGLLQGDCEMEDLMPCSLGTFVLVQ
Assay [6] shares this target. Particulars: at 10 µM.
The target of assay [7] is SRSF protein kinase 1 (Homo sapiens) (UniProt Q96SB4). The following applies: at 1 µM.
Sequence of SRSF protein kinase 1 (Homo sapiens) (Q96SB4 whole entry): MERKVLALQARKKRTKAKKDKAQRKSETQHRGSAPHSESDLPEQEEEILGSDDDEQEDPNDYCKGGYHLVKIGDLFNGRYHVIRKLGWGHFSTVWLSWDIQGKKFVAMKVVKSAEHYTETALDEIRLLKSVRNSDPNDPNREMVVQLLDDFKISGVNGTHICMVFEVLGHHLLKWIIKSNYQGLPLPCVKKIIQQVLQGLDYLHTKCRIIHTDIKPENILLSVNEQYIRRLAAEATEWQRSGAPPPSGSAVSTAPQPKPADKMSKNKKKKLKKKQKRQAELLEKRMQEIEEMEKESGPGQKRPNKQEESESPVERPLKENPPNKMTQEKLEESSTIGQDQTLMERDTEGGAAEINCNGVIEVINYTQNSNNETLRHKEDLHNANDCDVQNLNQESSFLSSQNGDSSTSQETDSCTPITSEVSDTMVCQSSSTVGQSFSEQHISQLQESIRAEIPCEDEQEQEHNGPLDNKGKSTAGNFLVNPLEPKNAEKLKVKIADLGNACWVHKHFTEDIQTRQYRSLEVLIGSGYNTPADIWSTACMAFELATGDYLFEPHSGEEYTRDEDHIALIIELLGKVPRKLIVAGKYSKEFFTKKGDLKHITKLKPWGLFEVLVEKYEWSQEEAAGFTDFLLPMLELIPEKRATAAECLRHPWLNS
The target is the same in assay [8]. Particulars: at 10 µM.
In assay [9] the target is SRSF protein kinase 2 (Homo sapiens) (UniProt P78362). The following applies: at 1 µM.
Sequence of SRSF protein kinase 2 (Homo sapiens) (P78362 whole entry, looked up): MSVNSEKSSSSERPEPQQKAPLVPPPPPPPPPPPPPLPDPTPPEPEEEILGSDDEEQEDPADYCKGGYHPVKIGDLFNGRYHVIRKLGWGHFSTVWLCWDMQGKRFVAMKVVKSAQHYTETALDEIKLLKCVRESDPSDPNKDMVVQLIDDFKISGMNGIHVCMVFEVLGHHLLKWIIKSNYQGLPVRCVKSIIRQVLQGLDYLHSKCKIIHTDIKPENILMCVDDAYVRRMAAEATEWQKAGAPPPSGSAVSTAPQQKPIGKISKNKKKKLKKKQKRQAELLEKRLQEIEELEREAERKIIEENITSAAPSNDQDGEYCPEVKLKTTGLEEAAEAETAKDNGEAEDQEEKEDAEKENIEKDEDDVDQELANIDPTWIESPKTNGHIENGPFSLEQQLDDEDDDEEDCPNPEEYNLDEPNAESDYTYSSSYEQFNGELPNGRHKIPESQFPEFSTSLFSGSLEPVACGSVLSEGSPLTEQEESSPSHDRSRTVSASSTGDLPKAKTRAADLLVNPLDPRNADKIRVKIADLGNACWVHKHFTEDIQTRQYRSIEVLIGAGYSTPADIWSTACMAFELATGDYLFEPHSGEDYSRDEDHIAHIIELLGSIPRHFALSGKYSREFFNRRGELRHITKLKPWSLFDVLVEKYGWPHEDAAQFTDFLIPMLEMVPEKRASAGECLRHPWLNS
For assay [10] the target is unchanged. The following applies: at 10 µM.

As a reminder, the residual activity is the signal under treatment as a percentage of the control signal. Take `NC(=O)Nc1sc(-c2ccc(F)cc2)cc1C(N)=O`: the residual activity in [1] was 93%.
Regarding `COc1cc2ncnc(Nc3ccc(OCc4ccccc4)cc3)c2cc1OC`, the residual activity was 89% in assay [2]; 96% in assay [3]; 115% in assay [1]; 108% in assay [4]; 82% in [5]; 103% in assay [6]. Besides, the residual activity was 102% in [7], 116% in [8], 108% in assay [9] and 104% in assay [10].
On to `O=[N+]([O-])/C=C/c1ccc2c(c1)OCO2`, for which the residual activity in assay [2] came out at 89%; in assay [3], 66%; in [1] it was 110%; in [4], 87%; in assay [5] it was 100%; in assay [6], 112%. The residual activity in assay [7] stood at 111%; in assay [8] it was 99%; in assay [9] it was 97%; in assay [10] it was 98%.
For `COc1cc2ncnc(Nc3ccc(O)c(Br)c3)c2cc1OC`, the residual activity in assay [1] is 99%.
Still for that read-out and setting: as for `C[C@@H](N)[C@H]1CC[C@H](C(=O)Nc2ccncc2)CC1`, the figure is 101%.
For `COC(=O)[C@@]1(O)C[C@H]2O[C@]1(C)n1c3ccccc3c3c4c(c5c6ccccc6n2c5c31)C(=O)NC4`, the residual activity was 7% in assay [2]; 1% in [3]; 47% in assay [1]; 13% in assay [4]; 0% in assay [5]; 0% in assay [6]. The residual activity in assay [7] stood at 67%; in assay [8], 14%; in assay [9], 97%; in assay [10] it was 52%.
Turning to `O=C(c1ccccc1)c1ccc(N2CCOCC2)cc1O`, the residual activity in [1] worked out at 97%.
On to `Nc1ccc2ncnc(NCCc3ccc(Oc4ccccc4)cc3)c2c1`, for which the residual activity in assay [1] stood at 109%.
Consider `c1cc(-c2cnn3cc(-c4ccc(OCCN5CCCCC5)cc4)cnc23)ccn1`, for which the residual activity in [2] amounted to 81%; in assay [3], 48%; in assay [4], 78%; in assay [5], 43%; in [6], 9%.
With `Cc1ccc(NC2=CC(=O)c3sc(C)nc3C2=O)cc1`, the residual activity in assay [1] was 96%.
In the case of `COc1ccc2c(c[n+](C)c3c4cc5c(cc4ccc23)OCO5)c1OC`, the residual activity in assay [2] is 130%; in assay [3] it was 65%; in assay [4], 79%; in assay [5], 92%; in [8], 98%; in [9], 96%. Also, the residual activity in assay [10] came to 96%.
Consider `CC(C)n1cnc2c(NCc3ccccc3)nc(NCCCO)nc21`, for which the residual activity in assay [1] worked out at 89%.
Still for that read-out and setting: as for `O=C1Cc2c([nH]c3ccc(Br)cc23)-c2ccccc2N1`, the figure is 91%; as for `O=C1NC(=O)c2c1c1c3ccccc3[nH]c1c1[nH]c3cc(Br)ccc3c21`, 96%.
Consider `C[S+]([O-])c1ccc(-c2nc(-c3ccc(F)cc3)c(-c3ccncc3)[nH]2)cc1` (stereo not given), for which the residual activity in [2] is 114%; in assay [3], 81%; in assay [1] it was 120%; in assay [4] it was 101%; in assay [5] it was 132%; in assay [6], 93%. Moreover, the residual activity in [7] worked out at 112%; in [8], 109%; in assay [9], 112%.
With `O=C1NC(=O)c2c1c1c3ccccc3n3c1c1c2c2ccccc2n1C1CCC3O1`, the residual activity in assay [2] stood at 77%; in assay [3] it was 61%; in assay [1], 98%; in assay [4], 80%; in assay [5] it was 123%; in assay [6] it was 74%. In addition, the residual activity in assay [7] stood at 92%; in [8], 83%.
Regarding `CCn1cnc2c(Nc3cccc(Cl)c3)nc(N[C@@H]3CCCC[C@@H]3N)nc21`, the residual activity in [2] is 97%; in assay [3] it was 65%; in assay [4] it was 59%; in [5] it was 20%; in [6] it was 0%; in [8], 39%. Besides, the residual activity in [9] came to 69%; in [10], 32%.
For `COc1cc2ncnc(Nc3ccc(Oc4ccccc4)cc3)c2cc1OC`, in assay [1], the residual activity worked out at 110%.
Turning to `Cc1cncc2cccc(S(=O)(=O)N3CCCN(C(=O)CN)C[C@H]3C)c12`, the residual activity in assay [1] came to 93%.
For `COc1ccc2c(c1)/C(=C/c1cnc[nH]1)C(=O)N2`, the residual activity came out at 32% in assay [3]; 100% in assay [1]; 53% in assay [4]; 145% in assay [5]; 48% in assay [6]; 98% in [8].
With `O=C(Nc1cccc(Nc2nccc(Nc3cccc(C(F)(F)F)c3)n2)c1)C1CC1`, the residual activity in assay [1] was determined as 126%.
As to `O=C1Nc2ccc3ncsc3c2/C1=C/c1c[nH]cn1`, the residual activity in assay [2] was determined as 12%; in [3], 5%; in [1], 73%; in [4], 21%; in [5] it was 49%; in [6], 43%. Also, the values for the residual activity in assay [7], in assay [8] and in [9] were 102%, 101% and 104%, respectively.
On to `CC[n+]1c(/C=C/N(C)c2ccccc2)n(-c2ccccc2)c2ccc(-c3nc4ccccc4s3)cc21`, for which, in assay [1], the residual activity amounted to 99%.
With `O=C(Nc1cccc(Nc2cc(Nc3cccc(C(F)(F)F)c3)ncn2)c1)C1CC1`, in [1], the residual activity came to 96%.
Consider `CC(C)(C)c1cc(C=C(C#N)C#N)cc(Br)c1O`, for which the residual activity worked out at 98% in assay [2]; 70% in [3]; 103% in assay [5]; 139% in assay [6]; 114% in [7]; 105% in assay [9]. Besides, the residual activity in assay [10] was found to be 81%.
As to `CCCCc1c(-c2ccc(O)cc2)[nH]c2nccnc12`, the residual activity in assay [1] stood at 98%.
Consider `Oc1ccc(-c2nc(-c3ccc(F)cc3)c(-c3ccncc3)[nH]2)cc1`, for which the residual activity in assay [1] was 109%.
In the case of `O=c1[nH]c2ccccc2n1C1CCN(Cc2ccc(-c3nc4cc5[nH]cnc5cc4nc3-c3ccccc3)cc2)CC1`, the residual activity in [2] amounted to 100%; in [3], 74%; in assay [1], 94%; in assay [4], 81%; in assay [5], 115%; in [6], 44%. Further, the residual activity in [7] came out at 80%; in assay [8], 97%; in [9], 99%; in [10], 80%.
In the case of `CC(=O)O/N=C1\C(=C2\C(=O)Nc3cc(Br)ccc32)Nc2ccccc21`, in assay [1], the residual activity was found to be 114%.
Consider `N#C/C(=C(\N)Sc1ccc(N)cc1)c1ccccc1C(F)(F)F`, for which, in assay [1], the residual activity stood at 102%.
Turning to `Cn1nc2c3c(cccc31)C(=O)c1ccccc1-2`, the residual activity in assay [1] stood at 79%.
As for `Oc1c2ccccc2c2c3c(cccc13)N=N2`, the residual activity in assay [1] is 85%.
On to `O=C1c2ccccc2-c2nc3nnnn3nc21`, for which the residual activity in assay [7] turned out to be 107%; in [8], 111%; in assay [10], 101%.
Turning to `Nc1ncnc2c1cnn2-c1ccccc1`, the residual activity in [1] came out at 94%.
Same read-out and setting: as for `O=C(c1cc2cc(O)ccc2[nH]1)c1cc2cc(O)ccc2[nH]1`, the figure is 81%; as for `O=[N+]([O-])c1ccc(-c2nc(-c3ccc(F)cc3)c(-c3ccncc3)[nH]2)cc1`, 111%.

Values taken from ChEMBL document CHEMBL2218924, “A broad activity screen in support of a chemogenomic map for kinase signalling research and drug discovery” (Biochem J, 2013).
